Where “and” joins values, the source holds several entries; their conditions need not be identical. Equal entries are not always repeated. Compounds without any hit were thinned out: in the full panel of roughly 83,000, 20% have a hit.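 Assay: single dose, 48 h. Readout: percent growth (0 = no net growth; negative = cell death). Active: <10.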 Calls of active or inactive are those of the source.
Test system: NCI-H322M lung
Experiment: NCI-60 one-dose screen, 48 h (100 = growth as untreated, 0 = no growth, -100 = all killed)
Details: 10 µM unless noted
Experimental: Growth inhibition of the NCI-H322M human Non-Small Cell Lung tumor cell line is measured as a screen for anti-cancer activity. Cells are grown in 96 well plates and exposed to the test compound for 48 hours. Compounds are tested at a single concentration, which is 10^-5 M for most compounds. The reported endpoint is percent growth (GI% or GIPRCNT), where numbers from 0 - 100% represent growth inhibition, and numbers from -100% - 0 represent cell death. For example, a value of 40 represents 60% growth inhibition. A value of 0 means no net growth occurred over the course of the experiment. A value of -40 indicates 40% of cells at the beginning of the experiment died by the end of the experiment. A value of -100 means all cells are dead at the end of the experiment.
NCI-60 Human Tumor Cell Lines Screen was performed using the standard one-dose NCI protocol, which is described in more detail at https://dtp.cancer.gov/discovery_development/nci-60/default.htm.
Compounds with GIPRCNT values below 10 were considered active. Activity score was based on GIPRCNT using the following formula: […]
Score is 0 for GIPRCNT values of 100 or above, 50 for GIPRCNT values of 0, and 100 for GIPRCNT values of -100.

SMILES	growth
Oc1ccccc1N=Cc1ccccc1	87.5% (inactive)
O=C(Nc1ccc(Cl)c(Cl)c1)Nc1ccccc1O	87.3% (inactive)
CCCCCCCCC(=O)OCCCC(CCC(CCC1CCCO1)OC(=O)CCCCCCCC)OC(=O)CCCCCCCC (stereo not given)	102% (inactive)
CC1(C)OCC(COC(c2ccccc2)(c2ccccc2)c2ccccc2)O1 (stereo not given)	92.2% (inactive)
c1csc(-c2[nH]nc3c2CCc2ccccc2-3)c1	55.4% (inactive)
O=[N+]([O-])/C(=C/c1ccccc1)c1ccccc1	106% (inactive)
Oc1c(C(Nc2ccccc2)c2ccccc2)ccc2cccnc12 (stereo not given)	46.4% (inactive)
CCCCCCCCc1cc(Cl)c(O)c(Cl)c1	121% (inactive)
C(=N\Nc1ccc2ccccc2n1)/c1ccccn1	-5.75% (active)
CCN1/C(=C/C(C)=C/c2sc3ccc4ccccc4c3[n+]2CC)Sc2ccc3ccccc3c21	-97.8% (active)
N#CC(=C1SCS1)[N+](=O)[O-]	70.7% (inactive)
Nc1cccc2cccc([N+](=O)[O-])c12	114% (inactive)
O=C1C=Cc2ccccc2/C1=C/c1nc(-c2ccccc2)oc1O	90.6% (inactive)
Cc1cc(C)c(C#N)c(Sc2nc(C)c([N+](=O)[O-])c(C)c2C#N)n1	83.6% (inactive)
COc1cc(/C=C/c2ccnc3ccccc23)cc(OC)c1OC	65.7% (inactive)
COC(=O)c1cc([N+](=O)[O-])cc([N+](=O)[O-])c1Cl	106% (inactive)
O=C1C=CC(=O)N1c1ccccc1	110% (inactive)
CN(C)c1ccc(C(=C2C=CC(=[N+](C)C)C=C2)c2ccc(N(C)C)cc2)cc1	-42.2% (active)
Cc1ccc2c(c1)sc(-c1ccc(N(C)C)cc1)[n+]2C	12.7% (inactive)
N#CC1c2ccccc2C=CN1C(=O)CCCl (stereo not given)	93.8% (inactive)

SMILES	growth
O=C(/C=C/c1ccccc1)c1ccccc1O	90.2% (inactive)
CCCCCCCCCCCC[n+]1ccc(CCCCCCCCC)cc1	56.1% (inactive)
Oc1ccc(Cl)cc1C(c1cc(Cl)ccc1O)C(Cl)(Cl)Cl	27.7% (inactive)
c1ccc(-c2cc3cc4ccccc4cn3c2)cc1	99.6% (inactive)
COC1=CC(=O)c2c(O)c3c(c(O)c2C1=O)CC(C)(O)OC3 (stereo not given)	5.37% (active)
CCOc1ccc(C(CN2CCOCC2)C(C)=O)cc1OC (stereo not given)	117% (inactive)
COC(=O)C(=[N+]=[N-])C(=O)c1ccc([N+](=O)[O-])o1	103% (inactive)
Cc1cc(C(=O)c2ccc(Cl)cc2)ccc1O	103% (inactive)
CCOC(=O)c1c(C)[nH]c2ccc(O)cc12	99.7% (inactive)
OC(c1cc(-c2ccc(C(F)(F)F)cc2)nc(C(F)(F)F)c1)C1CCCCN1 (stereo not given)	48.2% (inactive) and 29.8% (inactive) and 70.3% (inactive)
CCOC(=O)c1[nH]c(C#N)c(C(=O)OCC)c1C	93.6% (inactive)
CCCOC(=O)c1nc(N(CC2CCCCC2)C(=O)NC)sc1/N=C/c1ccccc1	57.9% (inactive)
O=C1CSC(=S)N1Cc1cccnc1	85.7% (inactive)
CC(C)Nc1ccc(Nc2ccc(NC(C)C)cc2)cc1	84.6% (inactive)
O=C(Cc1ccccc1)C(F)(F)F	94.2% (inactive)
O=C(NNc1ccccc1)OCc1ccccc1	67.6% (inactive)
O=[N+]([O-])c1ccc(Oc2ccccc2Cl)c([N+](=O)[O-])c1	97.8% (inactive)
CCOc1ccc2c(c1)/C(=C\C=C\C1CC(C)C3CC(OCC)CCC3N1CC)CC(C)N2CC (stereo not given)	4.18% (active)
N#C/C(=N\Nc1ccc(Cl)cc1)C(=O)C1CC1	82.1% (inactive)
O=C/C=C/c1ccc([N+](=O)[O-])cc1	104% (inactive)

Source: PubChem BioAssay (NCI)
